Drawing on PubChem BioAssay (Tox21), this text covers Potency for nine molecules.

The source made the active and inactive calls. Unless noted, calls follow the shape of the dose curve; as a rule, active = well fitted curve in the direction sought with a large enough effect in the repeat runs; inconclusive = weak or mixed curves; inactive = no such curve, though single readings can be large; an effect the other way counts as inactive or inconclusive.

Assay [1] is described as follows: qHTS assay to identify small molecule antagonists of the thyroid receptor (TR) signaling pathway - cell viability counter screen (AID 743064). Also: nearly all actives have a fitted effect of over 50% in size. Also: potency is read from the fitted curve at half-maximal effect. The method, boiled down: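 GH3.TRE-Luc rat pituitary cells dosed after 4 hr plating, co-stimulated with T3 at 1 nM final, incubated 23.5 h at 37 C. Viability measured in the same wells by CellTiter-Fluor fluorescence after 30 min further at 37 C.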
A general note: In qHTS, concentration-response curves come from the screen itself.

Assay [2] has as its system thyroid hormone receptor (rat, GH3 cells). Briefly: qHTS assay to identify small molecule agonists of the thyroid receptor (TR) signaling pathway (AID 743066; calls by dose curve).
Assay [3] can be described thus: qHTS assay to identify small molecule antagonists of the estrogen receptor alpha (ER-alpha) signaling pathway using the BG1 cell line - cell viability counter screen (AID 743081).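 Also: compound given together with 17beta-estradiol as the ER stimulus; nearly all actives have a fitted effect of over 45% in size.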 Also: potency is read from the fitted curve at half-maximal effect.
The target of another assay is Aromatase (Homo sapiens) (UniProt P11511). Briefly: qHTS assay to identify aromatase inhibitors (AID 743083). Also: nearly all actives have a fitted effect of over 55% in size. Also: potency is read from the fitted curve at half-maximal effect.
Assay [4] in a line: qHTS assay to identify aromatase inhibitors - cell viability counter screen (AID 743084).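 Also: cells stimulated with testosterone during compound exposure; nearly all actives have a fitted effect of over 55% in size.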 Also: potency is read from the fitted curve at half-maximal effect.
Assay [5] addresses Aryl hydrocarbon receptor (Homo sapiens) (UniProt P35869). Briefly: qHTS assay to identify small molecule that activate the aryl hydrocarbon receptor (AhR) signaling pathway (AID 743085).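 Also: HG2L7.5c1 human HepG2 liver cells with stably integrated DRE-driven firefly reporter; series mostly up to about 70 µM; nearly all actives have a fitted effect of over 15% in size.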 Summed up:
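HepG2 cells stably carrying a 20-DRE firefly luciferase reporter (HG2L7.5c1) treated with compound for 24 hr at 37C. Luciferase read by ONE-Glo luminescence, with CellTiter-Fluor viability read first.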

Assay [6] in a line: qHTS assay to identify small molecule that activate the aryl hydrocarbon receptor (AhR) signaling pathway - cell viability counter screen (AID 743086). Also: nearly all actives have a fitted effect of over 45% in size. Also: potency is read from the fitted curve at half-maximal effect. The method, boiled down: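 HepG2-AhR-luc (HG2L7.5c1) cells, 4000/well, treated 24 h at 37 C with compound; viability measured as CellTiter-Fluor fluorescence after 30 min in the same wells as the luciferase read.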
Assay [7] concerns the target Peroxisome proliferator-activated receptor gamma (Homo sapiens) (UniProt P37231). As to the kind of experiment: qHTS assay to identify small molecule agonists of the peroxisome proliferator-activated receptor gamma (PPARg) signaling pathway (AID 743094; active = well fitted activation curve with a large enough effect in the signal ratio in the repeat runs, not every such curve was filed as active; inconclusive = weak or mixed curves, or effect the other way; inactive = no such curve, though single readings can be large or run the other way; the % refers to the signal ratio). The method, boiled down:
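Following 5 h plating at 37C, PPARg-bla HEK293H cells receive compound or DMSO for 17 h; fluorescence intensity is recorded after LiveBLAzer B/G loading for 1 h at room temperature.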

For assay [8] the target is unchanged. Briefly: qHTS assay to identify small molecule antagonists of the peroxisome proliferator-activated receptor gamma (PPARg) signaling pathway (AID 743191; calls by dose curve; also: series mostly up to about 63 µM; nearly all actives have a fitted effect of over 30% in size). Summed up: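 GeneBLAzer PPARg UAS-bla HEK293H cells, 5 h post-plating, exposed to compounds 17 h at 37C. LiveBLAzer B/G FRET substrate added for 1 h at room temperature; beta-lactamase reporter read by fluorescence intensity.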

Assay [9] is described as follows: qHTS assay to identify small molecule antagonists of the peroxisome proliferator-activated receptor gamma (PPARg) signaling pathway - cell viability counter screen (AID 743194). Also: nearly all actives have a fitted effect of over 55% in size. Also: potency is read from the fitted curve at half-maximal effect. The following applies: Potency: co-treated with 50 nM rosiglitazone unless noted. Summed up:
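Cytotoxicity counter screen in PPARg-bla HEK293H cells, same wells as reporter assay. Compounds plus 50 nM rosiglitazone (final) for 17 h at 37 C, then viability read by CellTiter-Glo luminescence.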

Assay [10] is described as follows: qHTS assay for small molecule agonists of the antioxidant response element (ARE) signaling pathway (AID 743202; active = well fitted activation curve with a large enough effect in the signal ratio in the repeat runs, not every such curve was filed as active; inconclusive = weak or mixed curves, or effect the other way; inactive = no such curve, though single readings can be large or run the other way; the % refers to the signal ratio; also: potency is read from the fitted curve at half-maximal effect). Summed up: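 Agonist mode reporter screen: HepG2 cells with ARE-controlled beta-lactamase are incubated with test compounds for 16 h at 37 C, and beta-lactamase activity is measured as fluorescence of cleaved B/G FRET substrate.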
Assay [11] can be described thus: qHTS assay for small molecule agonists of the antioxidant response element (ARE) signaling pathway - cell viability counter screen (AID 743203; calls by dose curve; also: nearly all actives have a fitted effect of over 55% in size; also: potency is read from the fitted curve at half-maximal effect). Summed up:
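Compounds in DMSO were pinned onto ARE-bla HepG2 cells plated 5 hrs earlier at 2,000 cells/well. Sixteen hours later at 37C/5% CO2, CellTiter-Glo was added and luminescence measured after 30 min at room temperature.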

Assay [12] in a line: qHTS assay to identify small molecule antagonists of the estrogen receptor alpha (ER-alpha) signaling pathway - cell viability counter screen (AID 743074; calls by dose curve;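 also: HEK293 cells carrying ER-alpha-UAS-bla reporter stimulated with 17beta-estradiol; nearly all actives have a fitted effect of over 45% in size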; also: potency is read from the fitted curve at half-maximal effect).
Assay [13] in a line: qHTS assay for small molecule activators of the heat shock response signaling pathway - cell viability counter screen (AID 743209). Also: nearly all actives have a fitted effect of over 50% in size. Also: potency is read from the fitted curve at half-maximal effect. Summed up:
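Counter screen for cytotoxicity in HeLa HSE-bla reporter cells. Treatment was 5 h at 37 C; viability was detected by luminescent ATP assay (CellTiter-Glo) in the same wells as the beta-lactamase read.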

Assay [14] is described as follows: qHTS assay to identify small molecule antagonists of the thyroid receptor (TR) signaling pathway (AID 743065). Summed up: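 GH3.TRE-Luc rat pituitary cells (two TREs driving luciferase) were dosed with compound, then stimulated with 1 nM T3 (final) for 23.5 h at 37 C. ONE-Glo luminescence was the read-out, with CellTiter-Fluor fluorescence as the cytotoxicity counter-screen.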

In assay [15] the target is Estrogen receptor (Homo sapiens) (UniProt P03372). As to the kind of experiment: qHTS assay to identify small molecule agonists of the estrogen receptor alpha (ER-alpha) signaling pathway (AID 743075; calls by dose curve;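 also: HEK293 GripTite cells with ER-alpha and UAS-driven beta-lactamase reporter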; also: potency is read from the fitted curve at half-maximal effect).
Assay [16] shares this target. As to the kind of experiment: qHTS assay to identify small molecule antagonists of the estrogen receptor alpha (ER-alpha) signaling pathway (AID 743069; active = well fitted curve in the direction sought with a large enough effect in the signal ratio in the repeat runs, not every such curve was filed as active; inconclusive = weak or mixed curves, or effect the other way; inactive = no such curve, though single readings can be large or run the other way; the % refers to the signal ratio). Summed up: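 Reporter cells (ER-alpha-bla, HEK293 background) are conditioned overnight in stripped-serum medium (2% charcoal-stripped FBS). Compound and 17beta-estradiol exposure runs 18 hr at 37C, 5% CO2.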
The nature of assay [17]: qHTS assay to identify small molecule antagonists of the estrogen receptor alpha (ER-alpha) signaling pathway using the BG1 cell line (AID 743080; calls by dose curve;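 also: BG1 cells stimulated with 17beta-estradiol alongside compound; nearly all actives have a fitted effect of over 25% in size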; also: potency is read from the fitted curve at half-maximal effect). Summed up: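 Quantitative HTS on the Tox21 10K library: BG1 cells with endogenous ER-alpha and ERE-luciferase reporter, 17beta-estradiol stimulation, 21.5 h compound exposure, luminescence endpoint with parallel fluorescence cytotoxicity counter-read.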

Assay [18] can be described thus: qHTS assay for small molecule activators of the heat shock response signaling pathway (AID 743210; active = well fitted activation curve with a large enough effect in the signal ratio in the repeat runs, with a control signal flat, not every such curve was filed as active; inconclusive = weak or mixed curves; the % refers to the signal ratio;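 also: HeLa cells with beta-lactamase reporter driven by heat shock elements; series mostly up to about 63 µM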). The method, boiled down: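 Quantitative high-throughput format using an engineered HeLa line in which heat shock response elements drive beta-lactamase; after 5 h with compound, cells received a B/G FRET substrate and fluorescence was read.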

Aromatase (Homo sapiens), sequence (P11511 whole entry, looked up): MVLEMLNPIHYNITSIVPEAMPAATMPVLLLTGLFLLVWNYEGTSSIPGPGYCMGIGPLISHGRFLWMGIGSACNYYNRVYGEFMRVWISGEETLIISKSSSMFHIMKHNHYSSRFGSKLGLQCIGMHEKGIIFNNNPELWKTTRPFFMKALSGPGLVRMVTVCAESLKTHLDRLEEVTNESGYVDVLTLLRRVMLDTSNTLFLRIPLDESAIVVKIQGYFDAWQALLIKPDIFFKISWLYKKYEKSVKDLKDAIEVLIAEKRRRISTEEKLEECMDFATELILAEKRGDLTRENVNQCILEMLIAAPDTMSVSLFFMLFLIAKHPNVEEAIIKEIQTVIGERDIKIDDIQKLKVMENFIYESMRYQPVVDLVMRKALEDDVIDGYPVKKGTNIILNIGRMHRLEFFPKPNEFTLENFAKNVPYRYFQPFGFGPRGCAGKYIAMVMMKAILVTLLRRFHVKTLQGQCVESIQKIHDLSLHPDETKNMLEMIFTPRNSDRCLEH
Estrogen receptor (Homo sapiens), sequence (P03372 whole entry, looked up): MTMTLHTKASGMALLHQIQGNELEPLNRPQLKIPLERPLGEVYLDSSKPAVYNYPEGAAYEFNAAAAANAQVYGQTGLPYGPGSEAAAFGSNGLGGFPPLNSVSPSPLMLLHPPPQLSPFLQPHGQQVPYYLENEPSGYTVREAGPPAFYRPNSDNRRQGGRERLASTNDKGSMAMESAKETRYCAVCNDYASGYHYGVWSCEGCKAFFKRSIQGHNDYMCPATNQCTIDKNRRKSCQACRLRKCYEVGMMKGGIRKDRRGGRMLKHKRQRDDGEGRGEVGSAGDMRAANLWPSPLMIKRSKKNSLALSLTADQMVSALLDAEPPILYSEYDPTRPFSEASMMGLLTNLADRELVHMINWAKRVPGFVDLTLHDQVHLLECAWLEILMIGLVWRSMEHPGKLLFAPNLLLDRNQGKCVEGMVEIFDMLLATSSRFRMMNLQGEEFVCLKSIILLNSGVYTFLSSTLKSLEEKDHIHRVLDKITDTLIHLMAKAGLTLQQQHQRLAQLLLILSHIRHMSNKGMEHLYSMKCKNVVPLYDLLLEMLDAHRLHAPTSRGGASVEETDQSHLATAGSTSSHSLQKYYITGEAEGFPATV
Peroxisome proliferator-activated receptor gamma (Homo sapiens), sequence (P37231 whole entry, looked up): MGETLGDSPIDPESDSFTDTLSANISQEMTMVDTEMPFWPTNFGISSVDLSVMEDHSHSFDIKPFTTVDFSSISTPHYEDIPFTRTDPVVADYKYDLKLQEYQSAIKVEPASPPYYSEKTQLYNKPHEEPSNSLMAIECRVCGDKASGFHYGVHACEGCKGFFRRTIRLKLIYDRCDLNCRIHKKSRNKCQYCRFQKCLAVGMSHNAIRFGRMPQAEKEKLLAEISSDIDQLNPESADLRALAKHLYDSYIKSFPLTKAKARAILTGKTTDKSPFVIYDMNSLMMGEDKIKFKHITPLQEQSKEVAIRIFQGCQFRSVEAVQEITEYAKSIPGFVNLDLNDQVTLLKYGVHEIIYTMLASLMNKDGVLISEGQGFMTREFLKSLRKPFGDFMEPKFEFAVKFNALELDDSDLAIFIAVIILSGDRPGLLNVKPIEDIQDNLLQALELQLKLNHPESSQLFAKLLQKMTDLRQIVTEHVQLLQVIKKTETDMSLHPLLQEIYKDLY
Aryl hydrocarbon receptor (Homo sapiens), sequence (P35869 whole entry, looked up): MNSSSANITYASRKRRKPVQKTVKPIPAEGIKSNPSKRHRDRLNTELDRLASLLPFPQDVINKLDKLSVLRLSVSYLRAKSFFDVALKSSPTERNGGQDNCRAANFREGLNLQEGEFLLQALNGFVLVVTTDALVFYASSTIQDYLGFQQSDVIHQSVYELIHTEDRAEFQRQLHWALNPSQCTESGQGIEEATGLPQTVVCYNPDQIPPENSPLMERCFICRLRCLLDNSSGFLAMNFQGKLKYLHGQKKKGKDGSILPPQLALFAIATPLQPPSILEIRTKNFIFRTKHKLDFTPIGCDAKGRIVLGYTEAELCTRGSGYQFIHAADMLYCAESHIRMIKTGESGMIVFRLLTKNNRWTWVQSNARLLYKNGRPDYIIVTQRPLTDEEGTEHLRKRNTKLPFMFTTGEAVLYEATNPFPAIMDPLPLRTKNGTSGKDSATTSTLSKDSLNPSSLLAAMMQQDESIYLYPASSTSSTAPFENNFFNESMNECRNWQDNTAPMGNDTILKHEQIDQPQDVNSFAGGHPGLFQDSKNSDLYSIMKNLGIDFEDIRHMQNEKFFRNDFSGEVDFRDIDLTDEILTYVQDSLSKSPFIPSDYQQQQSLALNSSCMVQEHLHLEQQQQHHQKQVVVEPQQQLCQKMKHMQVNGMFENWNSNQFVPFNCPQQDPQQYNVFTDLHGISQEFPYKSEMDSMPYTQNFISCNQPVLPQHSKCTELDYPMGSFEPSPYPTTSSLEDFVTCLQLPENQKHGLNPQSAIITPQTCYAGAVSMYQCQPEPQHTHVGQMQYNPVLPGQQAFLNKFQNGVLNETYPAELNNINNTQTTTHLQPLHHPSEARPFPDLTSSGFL

With `CC(C)=CC1C(C(=O)OC(C#N)c2cccc(Oc3ccccc3)c2)C1(C)C` (centres undefined), the Potency result (in assay [1]; in assay [2]; in [3]; in the assay with Aromatase (Homo sapiens); in assay [4]; in assay [5]) was “inactive” throughout. Further, the Potency entry in [6], in [7], in [8], in assay [9], in [10] and in [11] was “inactive” each time.

As to `CCn1cc[n+](C)c1` (tested in a mixture with another compound), the Potency entry in assay [1], in [2], in assay [12], in [3], in assay [6] and in assay [9] was “inactive” throughout. The Potency result in assay [10], in assay [11] and in assay [13] was “inactive” each time.

Take `CC(O)C(=O)[O][Hg][c]1ccccc1` (centres undefined): the Potency in assay [1] is 0.686 µM (active); in assay [14], 0.344 µM (active); in [12], 5.49 µM (active); in assay [15] it was 0.692 µM [fluorescent] (active); in assay [3] it was 3.06 µM (active); with Aromatase (Homo sapiens), 0.969 µM (active). Moreover, the Potency in [4] was 1.09 µM (active); in assay [6], 4.86 µM (active); in assay [11], 0.686 µM (active); in assay [13], 1.95 µM (active). Besides, in assay [5], the Potency entry was “inactive”.

Consider `CC(=O)[O-].CC(=O)[O-].O.O.O.[Pb+2]`, for which the Potency entry (in [1]; in assay [2]; in [12]; in assay [3]; with Aromatase (Homo sapiens); in assay [4]) was “inactive” throughout. The Potency entry in [5], in [6], in [9], in assay [11] and in [13] was “inactive” each time. The Potency in assay [10] is 2.73 µM (active).

On to `CC(=O)[O-].CC(=O)[O-].CC(=O)[O-].[Cr+3]`, for which the Potency in assay [1] was 54.3 µM (active). The Potency entry in assay [2], in [12], in assay [3], in assay [5], in assay [6] and in assay [9] was “inactive” in each case. For the same molecule, the Potency entry in assay [11] and in [13] was “inactive” each time.

As for `c1cc[n+]2c(c1)-c1cccc[n+]1CC2`, the Potency result (in assay [1]; in assay [2]; in [16]; in [12]; in assay [15]; with Aromatase (Homo sapiens)) was “inactive” in each case. The Potency result in assay [4], in assay [5], in assay [6], in [7], in assay [9] and in [11] was “inactive” in each case. In addition, the Potency result in [13] was “inactive”. The Potency in assay [10] was 10.6 µM (active).

Take `C[N+]1(C)[C@@H]2CC[C@H]1CC(OC(=O)C(CO)c1ccccc1)C2` (some centres undefined): the Potency result (in assay [1]; in assay [2]; in assay [12]; in assay [17]; in assay [3]; with Aromatase (Homo sapiens)) was “inactive” each time. In addition, the Potency entry in assay [4], in [5], in [6], in assay [9] and in assay [18] was “inactive” each time.

For the molecule `[F][Sn]([c]1ccccc1)([c]1ccccc1)[c]1ccccc1`, the Potency is 0.77 µM (active) in assay [1]; 0.386 µM (active) in assay [14]; 1.1 µM (active) in [12]; 2.19 µM [inconclusive] (active) in [15]; 1.93 µM (active) in assay [17]; 7.7 µM (active) in assay [3]. The Potency in [4] was 3.06 µM (active); in assay [6], 3.86 µM (active); in assay [9], 0.616 µM (active); in assay [11], 0.344 µM (active). For the same molecule, the Potency entry in assay [5] was “inactive”.

Regarding `Fc1ccc(C(OCCN2CCN(CCCc3ccccc3)CC2)c2ccc(F)cc2)cc1`, the Potency is 9.44 µM (active) in assay [1]; 7.5 µM (active) in [14]; 15.1 µM (active) in assay [12]; 21.1 µM (active) in assay [3]; 18.8 µM (active) with Aromatase (Homo sapiens); 26.6 µM (active) in assay [4]. For the same molecule, the results for the Potency in assay [9] and in [11] were 16.8 µM (active) and 29.8 µM (active), respectively. For the same molecule, the Potency result in assay [15] and in assay [5] was “inactive” each time.
